# Measles CPE – compounds protecting cells from measles virus cytopathic effect, primary screen, measles RdRp inhibitor project, single point, MLSMR library, absorbance | Measles virus-infected cells, CPE protection | protection (pct of control), % at 4 µM | actives 1.5% (n = 140,000) | AID 841, 2007; in the data active = protection mostly above about 24%, no sharp cut-off; inactive = mostly below about 26%
# PostGolgi yeast – phenotypic screen on post-Golgi transport, primary screen | actives 0.9% (n = 98,000) | post-Golgi transport phenotypic cell assay | inhibition, % at 10 µM | AID 739, 2007;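 note: yeast cells grown in 1536-well plates; yeast grown about 18 h at 30C before absorbance read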
# MT1-MMP txn act – MT1-MMP promoter reporter activation – cell-based, luciferase luminescence, primary screen; HT1080 MT1-MMP promoter luciferase reporter, overnight; stronger effect = higher value; activation factor at 10 µM; actives 0.16% (n = 86,000);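 active = activation factor of at least 2 for MT1-MMP transcription at 10 µM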
# PostGolgi ctrl – growth inhibition of yeast control strain, primary screen, counter-screen for post-Golgi transport modulator project | inhibition, % at 10 µM | actives 5% (n = 98,000) | efflux-deficient yeast background strain, growth absorbance A615, 16 h
# The depositor's hits bear a star; x = not tested or not shown. In the library only some 5.3% were active in any assay of this set; here they are far more common. Cut-off read from the data, not from the text of the source, unless noted: active = inhibition above about 30%; inactive = the rest.
SMILES,Measles CPE,PostGolgi yeast,MT1-MMP txn act,PostGolgi ctrl
COc1ccc(OCC(O)Cn2cnc(-c3ccc(Br)cc3)c2)cc1 (configuration not stated),4.3,x,1.1,x
CC(NC(=O)COc1ccc(-c2nnco2)cc1)c1ccc(Cl)cc1Cl (configuration not stated),15.2,x,x,x
Cc1nnc(SCC(=O)Nc2sccc2C(N)=O)n1Cc1ccccc1,11.5,6.4,1.1,31.9*
CCn1c(SCc2nnc(-c3ccccc3)o2)nnc1-c1ccc(S(=O)(=O)N2CCCC2)cc1,55.5*,2.0,1.2,1.4
CC(=O)N1[C@H](C)C=C[C@]1(Cc1ccccc1)C(=O)NCc1ccc(C)o1,x,x,1,x
O=C(CSc1nc2cc(Cl)ccc2s1)NC1CCCc2ccccc21 (configuration not stated),4.9,x,x,x
CCOc1cc(/C=N/Nc2ccccc2Cl)ccc1OCC(=O)O,3.4,x,x,x
O=C(Nc1cnn(Cc2ccc(Cl)cc2Cl)c1)c1noc2c1CCCC2,4.1,-5.1,1.2,33.2*
CCOC1(C)OCC(=O)[C@]2(CCC3C4CCC5=CC(=O)C=CC5(C)C4C(=O)CC32C)O1 (some centres not stated),27.4,x,x,x
CCC(C)(C)C1CCc2c(sc(NC(=O)c3ccoc3C)c2C(N)=O)C1 (configuration not stated),19.1,12.8,1.1,-10.8
O=C(CSc1nnc2c(Cl)cc(Cl)cn12)N1CCN(c2ccc(F)cc2)CC1,3.8,x,x,x
COc1ccc(N(CC(=O)NCc2ccc(C)cc2)S(=O)(=O)c2c(C)nn(C)c2C)cc1,5.2,x,x,x
Cc1c(NC(=O)C2CCCN2S(=O)(=O)c2ccccc2)c(=O)n(-c2ccccc2)n1C (configuration not stated),15.1,12.6,1.1,1.7
CC(C)CCn1c(SCC(=O)c2ccccc2)nc2c1c(=O)[nH]c(=O)n2C,10.4,-4.7,1.2,19.4
CCOP(=O)(c1ccccc1)C(O)c1ccc(Br)cc1 (configuration not stated),3.6,x,x,x
O=C(Nc1nccs1)c1cc(N2CCOCC2)nc2ccccc12,13.4,-1.4,1.3,33.9*
COc1ccc(NCc2n[nH]c(=O)c3ccccc23)cc1,5.8,-4.0,1.2,32.2*
CC(=O)c1cccc(NC(=O)Cc2ccc3c(c2)CCCC3)c1,6.0,-10.8,x,5.8
CCC(C)NC(=O)c1ccc([N+](=O)[O-])c(Cl)c1 (configuration not stated),21.3,x,x,x
Cc1cc(C2C(C#N)=C(N)OC3=C2C(=O)CC(C)(C)C3)c(C)s1 (configuration not stated),4.6,0.9,1,40.6*
O=c1c2ccccc2nc(SCc2cccc(F)c2)n1Cc1ccco1,21.7,3.6,1.1,30.7*
COc1ccc(Cn2nnc3c(=O)[nH]c(C(=O)NCCc4ccc(F)cc4)nc32)cc1OC,9.3,1.3,1.1,31.4*
COc1ccccc1NC(=O)N1CCC(c2nnc(SCC(N)=O)n2C)CC1,8.3,5.5,1.1,12.8
C=C(C)COc1ccc(-c2ncncc2Oc2ccc(OC)cc2)c(O)c1,15.9,65.6*,1.1,19.1
COc1ccc(NC(=O)c2cccc(-n3c(C)ccc3C)c2)c(OC)c1,17.9,x,x,x
SMILES,Measles CPE,PostGolgi yeast,MT1-MMP txn act,PostGolgi ctrl
N#Cc1nc(-c2ccccc2F)oc1NCCc1ccccc1,1.6,20.1,1,12.8
CCn1c(SCC(=O)N2CCCc3ccccc32)nc2ccccc2c1=O,5.4,-0.6,1.1,39.8*
CN(C)c1nc(SCc2ccc(Cl)cc2)nc2c1CCCC2,6.9,11.9,x,36.9*
Cc1cc(/C=N/n2cnnc2)c(C)n1-c1ccc(OCc2ccc(F)cc2)cc1,7.2,-0.8,1.2,60.8*
CCOC(=O)c1c(NC(=O)CN2C(=O)NC3(CCC(CC)CC3)C2=O)sc(C)c1-c1ccc(C)cc1 (configuration not stated),4.6,x,x,x
CCc1nnc(NC(=O)CSc2nnc(C)n2Cc2ccccc2)s1,9.5,x,1,x
CCC(C)N1C(=O)CCC1C(=O)O (configuration not stated),3.2,13.1,1,7.0
CCn1c(SCc2nc(-c3ccccc3)no2)nc2ccccc21,11.3,-8.9,1.1,21.7
CCOc1ccccc1C(=O)N1c2ccccc2Sc2ccccc21,9.4,24.1,x,41.8*
O=C(NC(Cc1c[nH]c2ccccc12)C(=O)O)c1ccco1 (configuration not stated),6.7,-8.4,1.3,30.2*
CCCCCC/C(=N/O)c1ccccn1,12.0,4.0,1.1,40.4*

# High-throughput results deposited in PubChem by several laboratories.
